Common to all, as to experiment: DAPPL (digital affinity profiling via proximity ligation, sequencing); 10 mM Tris-HCl pH 7.5, 50 mM NaCl, 1 mM DTT, 4% glycerol, room temperature, 30 min; GST-TFs on glutathione beads, 16-mer random dsDNA library, 0.1% formaldehyde crosslink after washing; high values mean tight binding
What all share (details): protein: recombinant; tags: N-terminal GST; dsDNA, one strand shown

One test addresses T1, ELK1 (Homo sapiens, UniProt P19419 1-428).
T1 sequence: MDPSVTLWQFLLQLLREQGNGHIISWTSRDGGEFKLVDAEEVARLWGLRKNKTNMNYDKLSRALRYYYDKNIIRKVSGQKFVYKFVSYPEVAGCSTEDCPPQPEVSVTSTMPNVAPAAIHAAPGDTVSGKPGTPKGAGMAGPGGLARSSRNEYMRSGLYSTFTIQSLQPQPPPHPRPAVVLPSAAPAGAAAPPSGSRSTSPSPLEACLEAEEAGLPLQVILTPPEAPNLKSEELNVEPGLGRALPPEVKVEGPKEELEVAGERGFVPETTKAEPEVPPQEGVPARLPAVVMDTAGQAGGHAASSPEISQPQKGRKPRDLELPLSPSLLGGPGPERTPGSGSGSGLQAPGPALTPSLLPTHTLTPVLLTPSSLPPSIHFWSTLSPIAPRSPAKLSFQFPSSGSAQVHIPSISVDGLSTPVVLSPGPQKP
An outline of the steps: (§1)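 Sequencing on an Illumina NextSeq500 followed washing, crosslinking with 0.1% formaldehyde, proximity ligation (BsaI/T4 ligase, 1 h, 37 °C) and PCR amplification of pools that had been incubated for 30 min at room temperature with 200 nmole of a random double-stranded 16-mer DNA library in Tris/NaCl/DTT/glycerol buffer. Each pool held DNA-barcoded human transcription factors, expressed in yeast as GST fusions and captured on glutathione beads, plus a tag-only sample. Binding signal is a hexamer's read frequency for a factor divided by its frequency in the tag-only sample.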

The next test addresses T2, ERG (Homo sapiens, UniProt P11308 1-479).
T2 sequence: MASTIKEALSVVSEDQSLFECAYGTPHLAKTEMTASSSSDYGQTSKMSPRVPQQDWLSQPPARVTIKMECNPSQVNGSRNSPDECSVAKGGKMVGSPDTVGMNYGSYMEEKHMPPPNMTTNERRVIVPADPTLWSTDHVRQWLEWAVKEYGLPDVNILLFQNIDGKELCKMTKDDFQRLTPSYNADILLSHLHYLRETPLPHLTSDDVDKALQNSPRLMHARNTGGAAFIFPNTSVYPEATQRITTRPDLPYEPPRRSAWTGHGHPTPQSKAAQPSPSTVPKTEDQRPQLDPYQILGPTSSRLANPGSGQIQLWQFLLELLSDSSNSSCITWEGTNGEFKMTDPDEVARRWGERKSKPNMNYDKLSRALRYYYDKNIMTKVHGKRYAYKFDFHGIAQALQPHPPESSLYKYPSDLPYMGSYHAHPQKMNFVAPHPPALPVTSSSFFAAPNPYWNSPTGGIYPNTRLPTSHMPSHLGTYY
In a few lines:
as §1

The target of a further test is T3, EHF (Homo sapiens, UniProt Q9NZC4 1-300).
T3 sequence: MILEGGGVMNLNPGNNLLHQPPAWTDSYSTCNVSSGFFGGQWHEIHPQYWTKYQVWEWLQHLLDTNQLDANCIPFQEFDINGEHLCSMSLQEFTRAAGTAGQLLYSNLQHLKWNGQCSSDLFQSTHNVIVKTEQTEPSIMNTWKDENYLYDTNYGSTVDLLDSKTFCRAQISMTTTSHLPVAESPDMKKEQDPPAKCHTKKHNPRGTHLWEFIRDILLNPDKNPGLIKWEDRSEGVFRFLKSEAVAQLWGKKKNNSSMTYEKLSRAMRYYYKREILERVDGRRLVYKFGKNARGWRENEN
An outline of the steps: as §1

A further test addresses ETV5 (Homo sapiens, UniProt P41161 1-510). In a few lines:
as §1

The next test has as its target T4, SPIC (Homo sapiens, UniProt Q8N5J4 1-248).
T4 sequence: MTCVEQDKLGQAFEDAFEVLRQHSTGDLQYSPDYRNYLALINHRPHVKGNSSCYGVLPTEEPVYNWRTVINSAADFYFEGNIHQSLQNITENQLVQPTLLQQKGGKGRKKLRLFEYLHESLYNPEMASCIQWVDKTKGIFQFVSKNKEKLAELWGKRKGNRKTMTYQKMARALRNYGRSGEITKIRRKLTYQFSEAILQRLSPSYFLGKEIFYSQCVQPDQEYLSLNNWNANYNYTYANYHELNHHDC
An outline of the steps: as §1

For another test, the target named is ELF4 (Homo sapiens, UniProt Q99607 1-663). An outline of the steps:
as §1

The next test has as its target T5, ELK4 (Homo sapiens, UniProt P28324-2 1-405).
T5 sequence: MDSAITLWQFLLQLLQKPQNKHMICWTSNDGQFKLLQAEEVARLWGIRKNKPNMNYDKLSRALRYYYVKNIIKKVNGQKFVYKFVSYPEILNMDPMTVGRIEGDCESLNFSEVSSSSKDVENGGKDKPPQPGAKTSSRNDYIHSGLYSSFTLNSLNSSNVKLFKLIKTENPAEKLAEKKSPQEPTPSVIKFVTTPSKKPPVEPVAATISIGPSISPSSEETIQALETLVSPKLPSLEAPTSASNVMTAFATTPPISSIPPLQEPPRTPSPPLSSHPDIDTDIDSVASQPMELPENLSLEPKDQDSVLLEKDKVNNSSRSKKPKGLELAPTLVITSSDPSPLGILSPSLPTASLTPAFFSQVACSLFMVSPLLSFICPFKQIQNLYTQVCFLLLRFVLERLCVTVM
An outline of the steps: as §1

For a further test, the target named is T6, ELF3 (Homo sapiens, UniProt P78545 1-371).
T6 sequence: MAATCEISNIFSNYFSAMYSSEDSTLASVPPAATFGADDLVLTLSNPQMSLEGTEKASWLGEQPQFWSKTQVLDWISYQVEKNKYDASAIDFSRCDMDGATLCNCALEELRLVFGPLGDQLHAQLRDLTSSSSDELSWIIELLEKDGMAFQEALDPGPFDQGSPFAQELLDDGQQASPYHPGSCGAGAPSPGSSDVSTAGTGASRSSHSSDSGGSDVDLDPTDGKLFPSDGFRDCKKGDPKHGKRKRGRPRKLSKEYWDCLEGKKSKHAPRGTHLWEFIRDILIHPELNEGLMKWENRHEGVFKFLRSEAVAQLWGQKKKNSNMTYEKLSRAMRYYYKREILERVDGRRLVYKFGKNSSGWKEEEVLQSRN
In a few lines:
as §1

For another test, the target named is T7, ERF (Homo sapiens, UniProt P50548 1-548).
T7 sequence: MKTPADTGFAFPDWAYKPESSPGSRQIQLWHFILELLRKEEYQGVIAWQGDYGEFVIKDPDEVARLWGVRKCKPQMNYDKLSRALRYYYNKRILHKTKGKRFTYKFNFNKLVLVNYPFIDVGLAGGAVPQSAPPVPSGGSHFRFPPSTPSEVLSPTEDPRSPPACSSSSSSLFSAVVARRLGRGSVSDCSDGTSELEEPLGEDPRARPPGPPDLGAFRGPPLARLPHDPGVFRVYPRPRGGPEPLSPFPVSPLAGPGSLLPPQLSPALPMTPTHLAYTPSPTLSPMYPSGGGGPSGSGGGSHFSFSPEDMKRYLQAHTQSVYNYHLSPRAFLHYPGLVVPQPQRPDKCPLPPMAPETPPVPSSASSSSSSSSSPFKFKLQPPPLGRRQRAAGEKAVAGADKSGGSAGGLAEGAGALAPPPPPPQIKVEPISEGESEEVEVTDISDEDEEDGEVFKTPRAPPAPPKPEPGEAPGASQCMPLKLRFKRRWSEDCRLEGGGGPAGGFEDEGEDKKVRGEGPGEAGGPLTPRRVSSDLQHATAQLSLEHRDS
In a few lines: as §1

A further test concerns the target T8, ETV3L (Homo sapiens, UniProt Q6ZN32 1-361).
T8 sequence: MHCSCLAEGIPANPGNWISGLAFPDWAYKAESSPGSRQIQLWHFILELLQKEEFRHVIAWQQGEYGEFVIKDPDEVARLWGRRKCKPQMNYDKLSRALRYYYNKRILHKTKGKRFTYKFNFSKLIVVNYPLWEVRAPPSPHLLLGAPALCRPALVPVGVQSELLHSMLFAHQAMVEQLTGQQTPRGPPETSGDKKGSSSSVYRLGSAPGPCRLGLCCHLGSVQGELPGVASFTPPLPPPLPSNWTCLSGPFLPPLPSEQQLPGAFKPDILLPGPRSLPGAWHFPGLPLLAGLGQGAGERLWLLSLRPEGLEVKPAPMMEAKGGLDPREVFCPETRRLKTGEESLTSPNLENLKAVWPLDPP
In a few lines: as §1

The next test deals with T9, ETS2 (Homo sapiens, UniProt P15036 1-469).
T9 sequence: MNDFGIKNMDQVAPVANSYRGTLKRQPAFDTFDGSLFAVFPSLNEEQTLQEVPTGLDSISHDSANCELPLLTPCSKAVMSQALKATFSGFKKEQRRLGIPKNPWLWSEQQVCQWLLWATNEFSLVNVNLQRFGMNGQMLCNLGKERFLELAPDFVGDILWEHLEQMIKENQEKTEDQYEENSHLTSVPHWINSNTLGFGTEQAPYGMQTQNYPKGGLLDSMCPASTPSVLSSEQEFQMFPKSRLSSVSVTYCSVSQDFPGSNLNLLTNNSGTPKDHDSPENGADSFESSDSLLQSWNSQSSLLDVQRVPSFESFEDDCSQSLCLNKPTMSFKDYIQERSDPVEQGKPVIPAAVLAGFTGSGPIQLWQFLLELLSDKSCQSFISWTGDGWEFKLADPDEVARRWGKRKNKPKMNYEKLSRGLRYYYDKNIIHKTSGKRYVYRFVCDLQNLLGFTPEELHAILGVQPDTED
In a few lines: as §1

The target in the next test is T10, SPDEF (Homo sapiens, UniProt O95238 1-335).
T10 sequence: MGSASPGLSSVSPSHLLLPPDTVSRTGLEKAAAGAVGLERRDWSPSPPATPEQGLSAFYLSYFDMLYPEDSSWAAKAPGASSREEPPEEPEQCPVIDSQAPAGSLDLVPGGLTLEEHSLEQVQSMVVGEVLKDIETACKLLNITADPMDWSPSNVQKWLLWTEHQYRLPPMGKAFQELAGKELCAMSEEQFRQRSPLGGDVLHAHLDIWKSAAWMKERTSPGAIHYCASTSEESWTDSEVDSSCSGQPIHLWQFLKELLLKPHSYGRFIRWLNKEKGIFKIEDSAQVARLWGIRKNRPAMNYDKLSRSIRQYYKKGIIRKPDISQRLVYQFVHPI
In a few lines: as §1

A further test concerns the target T11, ETV3 (Homo sapiens, UniProt P41162-2 1-143).
T11 sequence: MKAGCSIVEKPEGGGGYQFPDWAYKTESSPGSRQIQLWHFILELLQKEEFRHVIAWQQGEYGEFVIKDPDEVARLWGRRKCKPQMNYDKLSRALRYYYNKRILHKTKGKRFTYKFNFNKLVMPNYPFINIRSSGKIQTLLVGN
In a few lines: as §1

The target in a further test is ETV6 (Homo sapiens, UniProt P41212 1-452). An outline of the steps:
as §1

ELF4, sequence (Q99607 whole entry): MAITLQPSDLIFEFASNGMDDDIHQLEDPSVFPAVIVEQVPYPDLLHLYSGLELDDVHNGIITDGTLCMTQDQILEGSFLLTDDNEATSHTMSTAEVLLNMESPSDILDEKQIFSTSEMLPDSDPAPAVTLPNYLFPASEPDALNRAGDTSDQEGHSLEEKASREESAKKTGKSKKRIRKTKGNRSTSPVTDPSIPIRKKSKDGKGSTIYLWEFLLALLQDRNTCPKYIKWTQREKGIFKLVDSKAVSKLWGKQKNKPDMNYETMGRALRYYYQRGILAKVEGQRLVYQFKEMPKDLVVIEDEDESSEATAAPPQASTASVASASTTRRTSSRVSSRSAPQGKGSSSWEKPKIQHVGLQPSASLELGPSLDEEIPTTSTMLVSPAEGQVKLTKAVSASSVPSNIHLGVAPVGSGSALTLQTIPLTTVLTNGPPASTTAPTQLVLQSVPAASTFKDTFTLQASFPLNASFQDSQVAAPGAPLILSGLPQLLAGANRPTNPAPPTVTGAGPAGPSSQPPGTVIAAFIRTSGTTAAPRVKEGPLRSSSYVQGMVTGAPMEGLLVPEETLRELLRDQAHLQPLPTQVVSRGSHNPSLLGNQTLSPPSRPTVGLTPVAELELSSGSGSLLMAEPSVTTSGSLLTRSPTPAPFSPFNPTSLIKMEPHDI
ETV5, sequence (P41161 whole entry): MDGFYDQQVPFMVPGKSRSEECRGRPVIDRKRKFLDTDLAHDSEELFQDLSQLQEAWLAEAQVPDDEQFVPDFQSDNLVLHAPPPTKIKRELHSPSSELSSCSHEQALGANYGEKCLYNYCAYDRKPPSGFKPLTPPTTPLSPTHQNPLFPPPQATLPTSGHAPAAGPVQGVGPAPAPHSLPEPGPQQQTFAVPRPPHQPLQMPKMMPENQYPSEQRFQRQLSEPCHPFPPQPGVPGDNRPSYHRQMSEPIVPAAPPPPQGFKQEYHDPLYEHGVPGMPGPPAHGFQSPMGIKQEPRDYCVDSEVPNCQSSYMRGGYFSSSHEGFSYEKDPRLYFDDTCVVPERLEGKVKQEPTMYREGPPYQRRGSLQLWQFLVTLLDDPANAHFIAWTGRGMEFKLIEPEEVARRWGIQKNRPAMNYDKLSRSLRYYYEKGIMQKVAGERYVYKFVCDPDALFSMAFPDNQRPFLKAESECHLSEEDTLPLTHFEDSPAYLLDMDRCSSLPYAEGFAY
ETV6, sequence (P41212 whole entry): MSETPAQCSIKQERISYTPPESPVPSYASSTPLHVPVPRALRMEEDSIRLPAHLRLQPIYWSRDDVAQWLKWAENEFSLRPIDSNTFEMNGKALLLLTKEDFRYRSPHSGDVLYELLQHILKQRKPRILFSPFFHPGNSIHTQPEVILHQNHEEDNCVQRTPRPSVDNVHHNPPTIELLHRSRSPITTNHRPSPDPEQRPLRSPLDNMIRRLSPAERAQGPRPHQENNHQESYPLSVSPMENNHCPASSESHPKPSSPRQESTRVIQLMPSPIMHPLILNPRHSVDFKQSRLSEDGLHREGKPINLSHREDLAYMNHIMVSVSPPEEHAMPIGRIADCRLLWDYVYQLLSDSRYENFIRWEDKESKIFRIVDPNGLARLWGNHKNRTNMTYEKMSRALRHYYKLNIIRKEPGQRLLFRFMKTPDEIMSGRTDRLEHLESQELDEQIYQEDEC

Take TGGGTG: the binding signal is 1.09 fold enrichment (6-mer frequency, TF over GST control) with ELK1; 1.01 fold enrichment (6-mer frequency, TF over GST control) in the test with ERG; 1.01 fold enrichment (6-mer frequency, TF over GST control) in the test with EHF; 1.02 fold enrichment (6-mer frequency, TF over GST control) in the test with ETV5; 1.03 fold enrichment (6-mer frequency, TF over GST control) with SPIC; 1.01 fold enrichment (6-mer frequency, TF over GST control) in the test with ELF4. Also, the binding signal with ELK4 is 1.07 fold enrichment (6-mer frequency, TF over GST control); with ELF3, 1.03 fold enrichment (6-mer frequency, TF over GST control); with ERF it was 1.06 fold enrichment (6-mer frequency, TF over GST control); with ETV3L it was 1.08 fold enrichment (6-mer frequency, TF over GST control); with ETS2 it was 1.07 fold enrichment (6-mer frequency, TF over GST control); in the test with SPDEF, 1.01 fold enrichment (6-mer frequency, TF over GST control). Further, the binding signal was 1 fold enrichment (6-mer frequency, TF over GST control) with ETV3 and 1.21 fold enrichment (6-mer frequency, TF over GST control) with ETV6.

The values above are taken from paper PMC7862700, “An all-to-all approach to the identification of sequence-specific readers for epigenetic DNA modifications on cytosine”.
